# Test results: PubChem BioAssay
# Active and inactive are the calls of the source.
# Columns and labels:
# Albumin (Bos taurus) = Albumin (Bos taurus) (UniProt P02769); assay: bovine serum albumin binders on microarray, profiling panel, artefact control for SMM control protein annotation, biochemical, small-molecule microarray, Alexa647 label, 635/667 nm fluorescence (AID 1118); details: BSA-A647 binding, fluorescence 635 nm, higher = more signal;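 also: score merges 667 nm emission intensity and signal-to-noise per printed compound spot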
# [1] = small-molecule microarray binders of probe aXIP, primary screen, biochemical, NeuroSMM set, 635/667 nm fluorescence (AID 1119); details: higher = more signal, called active from +8 up or from −8 down;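 also: probe is the protein aXip251-270 applied at 1 µg/mL to compound-printed slides; binding of probe to printed compounds measured as 667 nm fluorescence plus signal to noise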
# [2] = small-molecule binders of probe aNOTCH3, primary screen, biochemical, small-molecule microarray, 635/667 nm fluorescence (AID 1120); details: higher = more signal;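 also: probe is a biotin-tagged antibody raised against NOTCH3 rather than NOTCH3 protein; score merges spot fluorescence near 667 nm with spot signal to noise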
# [3] = small-molecule binders of probe aNOTCH2, primary screen, biochemical, small-molecule microarray, 635/667 nm fluorescence (AID 1121); details: higher = more signal;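 also: score merges feature fluorescence read at 667 nm with its signal to noise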
# [4] = molecular target: Carbonic anhydrase 2 (Homo sapiens) (UniProt P00918); assay: CAII small-molecule binders, profiling panel, biochemical, small-molecule microarray, Alexa647-labelled CAII (AID 1122); details: CAII-A647 binding fluorescence, higher = more signal
# [5] = COS7 lysate on small-molecule microarray, probe aHis, 635 nm (AID 1123); details: COS7 cell lysate, fluorescence, higher = more signal;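 also: z-score combines 667nm fluorescence intensity with signal-to-noise per printed compound spot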
# [6] = compound binding in COS7 lysate, probe aLAP1, primary screen, cell lysate, small-molecule microarray (AID 1124); details: probe aLAP1, fluorescence, higher = more signal;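 also: lysate comes from COS7 cells expressing LAP1 and is applied at 0.3 µg/mL; score merges spot fluorescence near 667 nm with signal-to-noise over triplicate slides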
# Sam68 (KHDRBS1) = assay: Sam68 small-molecule binders, primary screen, biochemical, small-molecule microarray, 635 nm fluorescence (AID 1125); details: small-molecule microarray binding, higher = more signal;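 also: score merges 667 nm channel intensity with signal to noise over triplicate slides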
# [7] = system: Chordin-like protein 2 (CHRDL2); assay: CHRDL2 small-molecule binders, primary screen, biochemical, small-molecule microarray, 635 nm fluorescence (AID 1126); details: small-molecule microarray binding, fluorescence 635 nm; higher = more signal;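 also: printed compound slides probed with Chrdl2 protein at 4 µg/mL for 1 h at 4 C; score merges 667 nm emission intensity with signal to noise over three replicate slides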
# [8] = molecular target: Concanavalin-A (Canavalia ensiformis) (UniProt P02866); assay: ConA small-molecule binders, primary screen, artefact control for SMM control protein annotation, biochemical, small-molecule microarray, Alexa647 label, 635 nm (AID 1127); details: ConA-A647 binding fluorescence, higher = more signal;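 also: z combines 667 nm emission intensity with signal-to-noise across three replicate slides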
# [9] = anti-His antibody binders, primary screen, artefact control for SMM control protein annotation, biochemical, small-molecule microarray, 635 nm fluorescence (AID 1128); details: anti-His Alexa647 antibody binding, higher = more signal;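 also: score merges feature fluorescence with signal-to-noise for each printed compound spot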
# [10] = system: Human papillomavirus type 1a E7 protein (residues 1-88); assay: HPV1a E7 small-molecule binders, primary screen, biochemical, small-molecule microarray, residues 1-88, 635 nm (AID 1129); details: small-molecule microarray binding, fluorescence 635 nm; higher = more signal
# [11] = molecular target: Focal adhesion kinase 1 (Homo sapiens) (UniProt Q05397); assay: small-molecule microarray binders of FAK, primary screen, biochemical, 635/667 nm fluorescence, BSA, DTT (AID 1130); details: PTK2 binding, 635 nm fluorescence, higher = more signal;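 also: composite of spot emission at 667 nm and signal to noise over triplicate slides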
# [12] = system: Fibrinogen (Alexa647-labelled); assay: fibrinogen binders on compound microarrays, profiling panel, artefact control for SMM control-protein annotation, biochemical, small-molecule microarray, 635/667 nm fluorescence (AID 1131); details: fibrinogen-A647 binding fluorescence, higher = more signal;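 also: z-score merges 667 nm fluorescence with per-spot signal-to-noise over triplicate slides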
# [13] = molecular target: Follistatin (Homo sapiens) (UniProt P19883); assay: follistatin binders on small-molecule microarrays, primary screen, biochemical, small-molecule microarray, 635/667 nm fluorescence (AID 1132); details: FST binding, 635 nm fluorescence, higher = more signal
# [14] = molecular target: Fibroblast growth factor 2 (Homo sapiens) (UniProt P09038); assay: FGF2 binders on small-molecule microarrays, primary screen, biochemical, small-molecule microarray, 635/667 nm fluorescence (AID 1133); details: small-molecule microarray binding, FGF2, fluorescence 635/667; higher = more signal
# [15] = mitochondrial membrane potential change in A549 cells, profiling panel, cell-based, JC-1 fluorescence, basal, 24 h, 100 nL (AID 1138); details: higher = more signal;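 also: A549 lung adenocarcinoma cells under basal conditions with no added stimulus; test concentration not given here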
# Lefty1 = Lefty1 binders on small-molecule microarrays, primary screen, biochemical, small-molecule microarray, 635/667 nm fluorescence (AID 1139); details: small-molecule microarray binding, fluorescence 635/667; higher = more signal
# [16] = system: wheat germ agglutinin (Triticum aestivum), Alexa647-labelled; assay: wheat germ agglutinin binders on compound microarrays, profiling panel, artefact control for SMM control-protein annotation, biochemical, small-molecule microarray, 635/667 nm fluorescence (AID 1140); details: WGA-A647 binding, 635 nm fluorescence, higher = more signal;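 also: score merges 667 nm feature emission with signal to noise over triplicate slides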
# [17] = molecular target: Luciferin 4-monooxygenase (Photinus pyralis) (UniProt P08659); assay: firefly luciferase enzyme inhibitors, primary screen, biochemical, luminescence, purified enzyme, 2006 set (AID 1141); details: SteadyGlo luminescence, 30 min, higher = more signal, called active from +8 up or from −8 down;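 also: cell-free assay with purified firefly luciferase at 100 ng per well in PBS; test concentration not given here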
# Chain of Luciferin 4-monooxygenase (Photinus pyralis) (P08659 whole entry, looked up): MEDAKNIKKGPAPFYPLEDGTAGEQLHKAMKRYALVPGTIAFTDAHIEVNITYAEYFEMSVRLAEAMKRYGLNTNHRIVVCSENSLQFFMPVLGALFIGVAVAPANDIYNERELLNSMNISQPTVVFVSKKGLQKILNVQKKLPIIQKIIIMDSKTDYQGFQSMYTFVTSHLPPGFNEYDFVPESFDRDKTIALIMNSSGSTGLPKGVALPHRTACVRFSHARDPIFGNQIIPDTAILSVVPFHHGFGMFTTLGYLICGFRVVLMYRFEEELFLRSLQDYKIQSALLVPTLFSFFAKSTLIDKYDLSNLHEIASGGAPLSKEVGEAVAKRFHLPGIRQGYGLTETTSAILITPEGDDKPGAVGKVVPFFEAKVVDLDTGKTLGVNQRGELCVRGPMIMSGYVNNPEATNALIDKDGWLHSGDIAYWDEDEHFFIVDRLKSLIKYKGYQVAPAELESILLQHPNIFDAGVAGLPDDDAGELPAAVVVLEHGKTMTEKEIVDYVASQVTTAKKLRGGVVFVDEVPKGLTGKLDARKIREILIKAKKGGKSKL
# Chain of Albumin (Bos taurus) (P02769 whole entry, looked up): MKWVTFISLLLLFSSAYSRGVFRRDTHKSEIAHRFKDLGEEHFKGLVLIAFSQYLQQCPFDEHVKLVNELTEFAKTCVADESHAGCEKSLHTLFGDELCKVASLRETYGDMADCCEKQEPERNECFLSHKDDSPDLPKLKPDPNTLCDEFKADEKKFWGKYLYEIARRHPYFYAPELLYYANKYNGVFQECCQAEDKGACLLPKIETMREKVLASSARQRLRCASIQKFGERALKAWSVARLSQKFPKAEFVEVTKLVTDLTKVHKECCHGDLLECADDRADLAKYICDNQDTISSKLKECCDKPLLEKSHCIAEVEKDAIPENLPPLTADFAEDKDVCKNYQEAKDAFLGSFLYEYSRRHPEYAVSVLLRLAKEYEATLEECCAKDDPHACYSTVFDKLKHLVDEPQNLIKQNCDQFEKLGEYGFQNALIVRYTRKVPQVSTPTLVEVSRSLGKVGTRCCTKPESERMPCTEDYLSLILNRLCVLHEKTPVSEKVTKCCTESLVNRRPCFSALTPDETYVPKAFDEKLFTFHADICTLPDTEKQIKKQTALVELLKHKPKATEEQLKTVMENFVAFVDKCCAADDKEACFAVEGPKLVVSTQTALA
# Chain of Concanavalin-A (Canavalia ensiformis) (P02866 whole entry, looked up): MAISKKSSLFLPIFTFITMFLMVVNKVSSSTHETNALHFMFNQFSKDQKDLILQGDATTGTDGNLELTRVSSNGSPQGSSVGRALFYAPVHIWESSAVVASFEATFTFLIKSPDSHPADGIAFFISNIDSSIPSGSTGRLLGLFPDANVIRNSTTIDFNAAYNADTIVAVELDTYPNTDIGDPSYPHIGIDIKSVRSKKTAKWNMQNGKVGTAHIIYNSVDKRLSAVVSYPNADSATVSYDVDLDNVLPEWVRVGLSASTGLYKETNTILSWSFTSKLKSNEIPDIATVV
# Chain of Follistatin (Homo sapiens) (P19883 whole entry, looked up): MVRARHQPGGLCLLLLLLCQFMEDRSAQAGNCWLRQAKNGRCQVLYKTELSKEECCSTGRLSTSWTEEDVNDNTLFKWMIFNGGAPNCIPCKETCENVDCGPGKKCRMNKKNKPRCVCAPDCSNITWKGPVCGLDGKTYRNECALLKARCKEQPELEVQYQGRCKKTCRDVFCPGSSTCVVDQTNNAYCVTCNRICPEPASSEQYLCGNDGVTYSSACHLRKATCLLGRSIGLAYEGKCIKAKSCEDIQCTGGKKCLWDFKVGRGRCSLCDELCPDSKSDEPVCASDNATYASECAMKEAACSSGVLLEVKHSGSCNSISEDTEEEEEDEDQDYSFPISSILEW
# Chain of Fibroblast growth factor 2 (Homo sapiens) (P09038 whole entry, looked up): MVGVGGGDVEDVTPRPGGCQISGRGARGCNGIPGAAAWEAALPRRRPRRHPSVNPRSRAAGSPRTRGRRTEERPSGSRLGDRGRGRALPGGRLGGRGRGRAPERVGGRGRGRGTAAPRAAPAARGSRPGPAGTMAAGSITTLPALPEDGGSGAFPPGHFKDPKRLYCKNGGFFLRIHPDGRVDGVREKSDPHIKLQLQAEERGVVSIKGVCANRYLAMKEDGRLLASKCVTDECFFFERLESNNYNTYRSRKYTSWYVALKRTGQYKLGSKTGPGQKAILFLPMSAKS
# Chain of Focal adhesion kinase 1 (Homo sapiens) (Q05397 whole entry, looked up): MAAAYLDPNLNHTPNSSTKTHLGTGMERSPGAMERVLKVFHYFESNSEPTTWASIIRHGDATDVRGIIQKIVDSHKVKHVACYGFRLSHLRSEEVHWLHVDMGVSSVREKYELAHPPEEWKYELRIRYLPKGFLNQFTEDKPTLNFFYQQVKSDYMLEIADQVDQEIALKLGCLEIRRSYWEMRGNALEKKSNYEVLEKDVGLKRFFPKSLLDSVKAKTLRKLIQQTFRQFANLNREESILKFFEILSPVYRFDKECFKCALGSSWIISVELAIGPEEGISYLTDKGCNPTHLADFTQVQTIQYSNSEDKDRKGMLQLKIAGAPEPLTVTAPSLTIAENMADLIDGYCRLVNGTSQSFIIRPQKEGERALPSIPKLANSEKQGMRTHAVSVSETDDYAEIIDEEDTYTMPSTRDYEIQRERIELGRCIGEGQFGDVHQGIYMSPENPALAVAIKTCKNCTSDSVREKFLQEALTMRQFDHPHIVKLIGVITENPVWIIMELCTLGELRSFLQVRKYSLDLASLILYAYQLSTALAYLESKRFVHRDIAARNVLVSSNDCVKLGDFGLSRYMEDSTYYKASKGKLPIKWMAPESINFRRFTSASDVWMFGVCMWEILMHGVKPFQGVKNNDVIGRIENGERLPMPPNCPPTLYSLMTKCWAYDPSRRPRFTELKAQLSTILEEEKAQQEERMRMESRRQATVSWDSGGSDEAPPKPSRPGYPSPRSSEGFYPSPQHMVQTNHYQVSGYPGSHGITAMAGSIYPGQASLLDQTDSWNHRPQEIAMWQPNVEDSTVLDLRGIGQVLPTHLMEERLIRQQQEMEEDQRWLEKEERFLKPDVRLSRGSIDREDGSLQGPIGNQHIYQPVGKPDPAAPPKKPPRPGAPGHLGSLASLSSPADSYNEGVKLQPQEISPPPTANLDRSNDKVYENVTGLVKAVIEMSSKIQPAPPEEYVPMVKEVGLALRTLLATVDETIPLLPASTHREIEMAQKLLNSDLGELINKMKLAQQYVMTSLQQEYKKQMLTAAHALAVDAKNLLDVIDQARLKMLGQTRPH
SMILES,composite z-score (Albumin (Bos taurus)),composite Z-score [1],composite z-score [2],composite z-score [3],composite z-score [4],composite z-score [5],composite z-score [6],composite z-score (Sam68 (KHDRBS1)),composite z-score [7],composite z-score [8],composite z-score [9],composite z-score [10],composite z-score [11],composite z-score [12],composite z-score [13],composite z-score [14],z-score [15],composite z-score (Lefty1),composite z-score [16],z-score [17]
O=C(NCCN1CCOCC1)C1N=C(c2ccc(OCCCO)cc2)N(c2ccccc2)O1 (stereo not given),0.439,0.267 (inactive),0.0261,0.119,0.835,2.79,0.908,1.3,1.41,0.691,1.22,1.29,0.124,0.545,1.52,1.58,1.23,0.813,0.61,-8.16 (active)
COC(=O)[C@@]1(Cc2ccccc2)[C@H]2c3cc(C(=O)N4CCCC4)n(Cc4ccc(S(C)(=O)=O)cc4)c3C[C@H]2CN1C(=O)c1ccccc1,1.12,0.971 (inactive),0.511,-0.173,0.902,1.92,0.559,1.29,-0.832,0.978,1.27,1.27,2.05,1,1.03,-0.771,0.687,-0.07,1.08,1.3 (inactive)
CN1C(=O)C2C=CC(C(O)c3ccc([N+](=O)[O-])cc3)N(N3CCCCC3)C2C1=O (stereo not given),0.818,-0.0829 (inactive),0.246,0.0791,0.673,1.55,0.761,1.26,0.172,1.09,0.922,1.18,0.115,0.938,1.12,0.651,-0.39,-0.0977,0.913,-0.661 (inactive)
COC(=O)[C@@]1(Cc2ccc(F)cc2)[C@H]2c3cc(C(=O)N(C)C)n(Cc4cc(F)c(F)c(F)c4)c3C[C@H]2CN1C(=O)c1ccccc1,0.935,0.0144 (inactive),0.672,0.214,0.613,2.37,0.351,1.13,-0.0618,1.13,1.13,1.21,0.538,0.711,1.02,-0.0402,0.918,-0.788,0.704,2.37 (inactive)
C=CCC(OC(C)=O)[C@@H]1[C@@H](N(Cc2ccc(-c3ccccc3)cc2)C(=O)Cc2ccc(OC)cc2)c2cc(OCCCO)ccc2N1C(=O)Cc1ccc2ccccc2c1 (stereo not given in full),0.0549,0.142 (inactive),-0.0841,-0.112,0.064,0.49,-0.149,-0.493,-0.0169,-1.7,-0.142,-0.442,0.151,0.389,-0.0399,-0.197,0.112,0.168,0.182,-0.358 (inactive)
CC(C)C(=C=CC[C@H](O)c1ccc(OCCO)cc1)CCO,0.467,-0.435 (inactive),-0.116,-0.174,0.228,1.83,0.182,1.28,0.489,0.549,1.07,1.2,0.178,0.53,1.38,1.05,0.41,1.07,0.295,-0.961 (inactive)
C=C(CC1([C@@H](NP(=O)(c2ccccc2)c2ccccc2)[C@H]2C[C@@H]2CCCC)CC1)c1ccccc1,0.844,0.121 (inactive),0.335,0.17,0.252,2.67,-0.293,1.14,-0.874,0.546,0.767,1.19,0.0976,0.746,0.132,0.0962,-0.0757,-0.415,0.729,2.82 (inactive)
O=C1O[C@@H](c2ccccc2)[C@@H](c2ccccc2)N2[C@@H](c3ccccc3OCCO)[C@]3(C(=O)Nc4ccc(C#CC5=CCCCC5)cc43)[C@@H](C(=O)N3CCCCCCC3)[C@H]12,0.407,7.47 (inactive),2.16,1.08,1.04,4.3,1.29,1.31,1.68,1.09,1.53,1.32,3.35,0.487,1.48,0.095,-0.489,1.63,1.64,-1.16 (inactive)
CC(C)C(=C=CC[C@@H](O)c1ccc(OCCO)cc1)C[C@@H](O)c1ccccn1,-0.363,1.24 (inactive),0.0553,-0.13,0.368,-0.0995,0.33,0.726,1.38,0.817,-0.449,-0.251,-0.542,0.819,1.58,1.78,-0.306,1.51,-0.187,-0.069 (inactive)
